Our source for the growth values is PubChem BioAssay (NCI).

Compounds without any hit were thinned out: in the full panel of roughly 83,000, 20% have a hit.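 Assay: single dose, 48 h. Readout: percent growth (0 = no net growth; negative = cell death). Active: <10.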 A number with no mark means an inactive call. Active and inactive are the calls of the source.

This experiment has as its system HCT-15 colon. The experiment is described as follows: NCI-60 one-dose screen, 48 h (100 = growth as untreated, 0 = no growth, -100 = all killed). Particulars: 10 µM unless noted.
Regarding `FC(F)(F)c1cc(-c2nnc3n2N=C(N2CCCC2)CS3)cc(C(F)(F)F)c1`, the growth was 96.9%.
To `Clc1ccc(C2=NN(c3ccc(Cl)cc3)C(c3cccc(Nc4ccnc5cc(Cl)ccc45)c3)C2)cc1` (stereo not given) belongs 85.2%; to `C=CCN(/C=C/CN(CC=C)CC=C)CC=C`, 100%.
The value for `COc1ccc(-c2nnc3c4[nH]cnc4ncn23)c(OC)c1` was 29.2%.
To `Cc1ccc(S(=O)(=O)NCCN2c3nc4ccccc4cc3Sc3cc4ccccc4nc32)cc1` belongs 103%; to `O=C(CNC(=O)c1cccc2ccccc12)Nc1ccccc1Oc1cccc(O)c1`, 22.6% [5 µM].
On to `COc1ccc2c(=O)c(OC)c(-c3cc(OC)c(OC)c(OC)c3)oc2c1`, for which the growth was 101%.
To `COc1cnc2c(c1)C(=O)c1c-2n(CCCN2CCC(O)CC2)c(=O)c2cc(F)ccc12` belongs 7.5% (active); to `O=C(/C=C/c1c(-c2ccccc2)[nH]c2ccccc12)S(=O)(=O)c1ccccc1`, 38.1%.
For `O=C(Nc1nc2c(C(F)(F)F)cccc2s1)c1cc(Cl)ccc1O`, the growth was 12.3%.
To `CCN(CC)CCOCC[C@H]1CC[C@H]2[C@@H]3[C@H](C)Cc4cc(OS(N)(=O)=O)ccc4[C@H]3CC[C@]12C` belongs -37% (active); to `NS(=O)(=O)c1ccc(N2CC(c3nc4ccccc4[nH]3)CC2=O)cc1` (stereo not given), 107%; to `COc1cnc2c(c1)C(=O)c1c-2n(CCCN2CCCC2)c(=O)c2cc(F)ccc12`, -18.9% (active).
Take `COc1ccc(-n2cnc3cc(C(=O)N4CCCCC4)ccc32)cc1`: the growth was 104%.
To `COc1cc(-c2n[nH]nc2-c2ccccn2)cc(OC)c1OC` belongs 76.8%; to `COc1cc(C2=NN(C=O)C(c3cccc(Nc4ccnc5cc(Cl)ccc45)c3)C2)cc(OC)c1OC` (stereo not given), 52.4%.
The value for `Cc1sc2nc(NCc3ccccc3)[nH]c(=O)c2c1C` was 33.2%; that for `CC(=O)N1N=C(c2ccc(Nc3nc(NCCO)nc(NCCO)n3)cc2)CC1c1ccc(Cl)cc1` (stereo not given) was 94.5%.
To `COc1ccc(N2CCN(CC(=O)N3CCN(c4nnc(-c5ccc(Cl)cc5)c(-c5ccc(Cl)cc5)n4)CC3)CC2)cc1` belongs 45%; to `C1CCC(C(CC2CCCCN2)C2CCCCC2)CC1` (stereo not given), 25%.
As to `Cc1cc2c(cc1C)[n+](Cc1ccc3ccccc3c1)cn2Cc1ccc2ccccc2c1`, the growth was -77.4% (active).
To `COc1ccc(Oc2ccccc2NC(=O)CNC(=O)c2cccc3ccccc23)cc1` belongs 17.2% [5 µM]; to `COc1cccc(N2CCN(CC(=O)N3CCN(c4nnc(-c5ccc(Cl)cc5)c(-c5ccc(Cl)cc5)n4)CC3)CC2)c1`, 49.5%.
Consider `CC(=O)N1N=C(c2ccc3c(c2)OCO3)CC1c1c(C)nn(-c2ccccc2)c1N(C)Cc1ccccc1` (stereo not given), for which the growth was 79.2%.
The value for `COc1ccc(C(=O)/C=C/c2cccc(Nc3ccnc4cc(Cl)ccc34)c2)cc1` was 30.6%.
The value for `COc1cc(C2CC(C3C(=O)N(C)C(=O)N(C)C3=O)=NN2c2cc(Cl)cc(Cl)c2)cc(OC)c1OC` (stereo not given) was 98.2%.
The value for `O=C1NC(=O)/C(=C\c2ccco2)S1` was 100%; that for `COc1ccc2nc(-c3ccc(Cl)cc3)cc(-c3nnc(SCC(=O)Nc4ccc(C(C)=O)cc4)n3-c3ccccc3)c2c1` was 101%; that for `O=C(CNC(=O)c1cccc2ccccc12)Nc1ccccc1Cc1ccccc1` was 28% [5 µM].
Consider `CCCCc1n(Cc2ccc3ccccc3c2)cc[n+]1Cc1ccc2ccccc2c1`, for which the growth was 49.5%.
To `COc1cc(C2CC(C3C(=O)N(C)C(=O)N(C)C3=O)=NN2C=O)cc(OC)c1OC` (stereo not given) belongs 102%; to `Nc1ncnc2c1CN(Cc1ccccc1)CC2`, 107%.
Take `CCOC(=O)c1sc(NC(=O)COc2cccc(/C=C3\Cc4ccc(Cl)cc4C3=O)c2)nc1C`: the growth is 97.4%.
Turning to `COC(=O)[C@H](CCCCNC(=O)OCc1ccccc1)NC(=O)[C@@H](NC(=O)Nc1cc(C(F)(F)F)cc(C(F)(F)F)c1)C(C)C`, the growth was 13.4% [100 µM].
To `CCN(CC)c1ccc(C(=C2C=CC(=[N+](CC)Cc3cccc(S(=O)(=O)O)c3)C=C2)c2ccc(N(CC)Cc3cccc(S(=O)(=O)O)c3)cc2)cc1` belongs 85.1%.
The value for `O=C(CNC(=O)c1cccc2ccccc12)Nc1ccccc1Oc1ccc(O)cc1` was 27.4% [5 µM].
`COc1cc(C(=O)/C=C/c2cccc(Nc3ccnc4cc(Cl)ccc34)c2)cc(OC)c1OC`: the growth was -32.1% (active).
To `CN1C(=O)C(C2=NN(C=O)C(c3ccc(F)cc3)C2)C(=O)N(C)C1=O` (stereo not given) belongs 101%.
The value for `O=CN1N=C(c2ccc(Nc3ccnc4cc(Cl)ccc34)cc2)CC1c1ccc(Cl)cc1` (stereo not given) was 16.4%; that for `COc1cccc(-c2nc3cc(NC(=O)c4ccc(Cl)c(C#N)c4)ccc3o2)c1` was 51.6%.
